According to PubChem BioAssay AID602310 (National Center for Advancing Translational Sciences (NCATS), 2012):
In all, about 410,000 compounds went through this assay and about 310 (0.076%) were called active. Inconclusive results (about 2%) are left out. The sample holds actives, similar compounds and a random draw of the others, so the mix is not that of the screen. The call rests on the fitted dose curve; in most records, active means well fitted curve in the direction sought with a large enough effect; inconclusive means small, poorly fitted or top-dose-only effect; inactive means flat fitted curve, though single readings scatter.

Biological target: DNA dC->dU-editing enzyme APOBEC-3G (Homo sapiens) (UniProt Q9HC16)
Experiment: qHTS for Inhibitors of Vif-A3G Interactions: qHTS; further: nearly all actives have a fitted effect of over 60% in size;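 on activity, negative = active: hits raise eYFP signal because A3G escapes Vif-driven loss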
Conditions: HeLa A3G-eYFP + Vif (tagged APOBEC3G with the HIV-1 protein that degrades it), YFP fluorescence, overnight; series mostly up to 46.1 µM; activity, negative = active: at the top concentration
Description: The recent discovery and characterization of host restriction factors, which provide a potent defense to invading retroviruses, has provided new targets for antiviral drug development. APOBEC3G (A3G) and APOBEC3F (A3F) are potent cytidine deaminases that block HIV-1 replication; HIV-1 expresses the Vif protein, which counteracts A3G and A3F by binding to them and inducing their proteasomal degradation. The Vif-A3G and Vif-A3F interactions provide two potential targets for development of small molecules which can interfere with the ability of Vif to degrade A3G or A3F. […] To identify inhibitors that can interfere with Vif mediated degradation of A3G and A3F, we have developed Hela cell lines that stably express A3G or A3F tagged with eYFP at the C-terminal end (A3G-eYFP or A3F-eYFP, respectively) and Vif. In the absence of an inhibitor, Vif induces degradation of A3G-eYFP and A3F-eYFP, and the cells are not fluorescent. In the presence of an inhibitor, it is expected that Vif will be unable to degrade A3G-eYFP and/or A3F-eYFP, resulting in an increase in yellow fluorescence. In this assays Vif A3G was screened against the Molecular Library Small Molecule Repository (MLSMR). NIH Chemical Genomics Center [NCGC] NIH Molecular Libraries Probe Centers Network [MLPCN] MLPCN Grant: MH093245 Assay Submitter (PI): Vinay Pathak, National Cancer Institute
5 uL of 700 cells/well of A3G-YFP cells are dispensed into black, clear bottom plates. The plates are incubated overnight at 37 deg C. 23 nL of compounds are added by pintool. The plates are incubated overnight at 37 deg C and then read on the TTP Acumen (Ex 488/ Em 500-530).
On the % scale 0 is the no-effect control and ±100 the full control effect; potency means the concentration at half of the fitted maximal effect.

Sequence of DNA dC->dU-editing enzyme APOBEC-3G (Homo sapiens) (Q9HC16 whole entry, looked up): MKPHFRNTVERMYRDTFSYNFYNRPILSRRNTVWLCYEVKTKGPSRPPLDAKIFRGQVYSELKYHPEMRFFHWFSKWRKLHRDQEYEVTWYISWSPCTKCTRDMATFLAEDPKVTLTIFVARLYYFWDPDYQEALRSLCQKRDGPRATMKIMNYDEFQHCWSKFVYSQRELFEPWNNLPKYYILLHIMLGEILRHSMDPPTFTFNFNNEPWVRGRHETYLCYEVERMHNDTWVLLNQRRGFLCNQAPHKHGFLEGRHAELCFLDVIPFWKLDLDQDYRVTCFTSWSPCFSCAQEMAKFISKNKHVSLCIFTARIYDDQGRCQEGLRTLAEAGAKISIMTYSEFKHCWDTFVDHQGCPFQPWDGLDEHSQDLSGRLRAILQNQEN

SMILES | activity, negative = active | Potency
ClCCN(CCCl)c1ccc(C=Nc2ccc(/C=C/c3ccnc4ccccc34)cc2)cc1 | -17.1% (inactive) | 
CC/C(=N\NC(=O)c1ccccc1O)c1c(O)n(Cc2ccccc2)c(=O)[nH]c1=O |  | 10 µM (active)
CCC(=NCCc1ccccc1)c1c(O)n(C2CCCCC2)c(=O)[nH]c1=O | -0.155% (inactive) | 
O=c1[nH]c(=O)n(Cc2ccccc2)c(O)c1/C=N/Nc1c(F)c(F)c(F)c(F)c1F | -1.03% (inactive) | 
